Active and inactive are the calls of the source. Unless noted, the rule behind the calls is not given here.
Columns and labels:
[1] = compounds binding Alexa647 anti-His antibody – biochemical, small-molecule microarray, 635 nm fluorescence, artefact control for SMM control protein annotation, primary screen (AID 1128); conditions: higher = more signal;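 note: score merges feature fluorescence with signal-to-noise for each printed compound spot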
[2] = test system: Human papillomavirus type 1a E7 protein (residues 1-88); test: HPV1a E7 small-molecule binders, primary screen, biochemical, small-molecule microarray, residues 1-88, 635 nm (AID 1129); conditions: small-molecule microarray binding, fluorescence 635 nm; higher = more signal
[3] = molecular target: Focal adhesion kinase 1 (Homo sapiens) (UniProt Q05397); test: PTK2 protein binding on printed compound slides – biochemical, small-molecule microarray, 635/667 nm fluorescence, BSA, DTT, primary screen (AID 1130); conditions: 635 nm fluorescence, higher = more signal;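 note: composite of spot emission at 667 nm and signal to noise over triplicate slides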
Chain of Focal adhesion kinase 1 (Homo sapiens) (Q05397 whole entry, looked up): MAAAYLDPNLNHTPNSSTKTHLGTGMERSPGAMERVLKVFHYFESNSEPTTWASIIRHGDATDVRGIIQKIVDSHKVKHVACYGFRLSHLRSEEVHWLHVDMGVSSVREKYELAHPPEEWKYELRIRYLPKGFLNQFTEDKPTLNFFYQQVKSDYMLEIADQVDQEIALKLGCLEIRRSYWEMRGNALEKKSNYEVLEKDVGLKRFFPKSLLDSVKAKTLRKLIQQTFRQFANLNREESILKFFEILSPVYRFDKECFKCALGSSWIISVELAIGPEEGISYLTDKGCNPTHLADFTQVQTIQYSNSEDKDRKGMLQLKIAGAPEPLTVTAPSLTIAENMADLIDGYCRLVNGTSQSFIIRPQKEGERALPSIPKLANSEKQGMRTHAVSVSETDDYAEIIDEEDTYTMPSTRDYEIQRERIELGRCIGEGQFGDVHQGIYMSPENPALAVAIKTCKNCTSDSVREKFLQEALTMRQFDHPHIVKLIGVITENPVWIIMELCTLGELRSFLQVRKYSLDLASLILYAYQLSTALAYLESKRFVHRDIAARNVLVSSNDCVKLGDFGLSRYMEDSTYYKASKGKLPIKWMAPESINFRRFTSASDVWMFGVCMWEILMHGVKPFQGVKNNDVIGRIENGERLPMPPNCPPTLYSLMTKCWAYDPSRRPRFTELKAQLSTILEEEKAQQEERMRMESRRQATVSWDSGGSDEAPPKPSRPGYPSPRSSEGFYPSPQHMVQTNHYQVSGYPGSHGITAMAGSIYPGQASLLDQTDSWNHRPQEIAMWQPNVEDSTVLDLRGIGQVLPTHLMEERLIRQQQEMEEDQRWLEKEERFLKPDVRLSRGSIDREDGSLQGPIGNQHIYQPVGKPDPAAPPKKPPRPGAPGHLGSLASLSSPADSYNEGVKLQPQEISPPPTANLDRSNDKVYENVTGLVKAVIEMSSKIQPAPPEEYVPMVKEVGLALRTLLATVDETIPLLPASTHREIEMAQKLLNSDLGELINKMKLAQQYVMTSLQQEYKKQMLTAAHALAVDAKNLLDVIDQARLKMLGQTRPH

[4] = test system: Fibrinogen (Alexa647-labelled); test: Alexa647-fibrinogen binding to printed small molecules – biochemical, small-molecule microarray, 635/667 nm fluorescence, artefact control for SMM control-protein annotation, profiling panel (AID 1131); conditions: fibrinogen-A647 binding fluorescence, higher = more signal;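 note: z-score merges 667 nm fluorescence with per-spot signal-to-noise over triplicate slides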
[5] = molecular target: Follistatin (Homo sapiens) (UniProt P19883); test: FST protein binding to printed compounds – biochemical, small-molecule microarray, 635/667 nm fluorescence, primary screen (AID 1132); conditions: 635 nm fluorescence, higher = more signal
Chain of Follistatin (Homo sapiens) (P19883 whole entry, looked up): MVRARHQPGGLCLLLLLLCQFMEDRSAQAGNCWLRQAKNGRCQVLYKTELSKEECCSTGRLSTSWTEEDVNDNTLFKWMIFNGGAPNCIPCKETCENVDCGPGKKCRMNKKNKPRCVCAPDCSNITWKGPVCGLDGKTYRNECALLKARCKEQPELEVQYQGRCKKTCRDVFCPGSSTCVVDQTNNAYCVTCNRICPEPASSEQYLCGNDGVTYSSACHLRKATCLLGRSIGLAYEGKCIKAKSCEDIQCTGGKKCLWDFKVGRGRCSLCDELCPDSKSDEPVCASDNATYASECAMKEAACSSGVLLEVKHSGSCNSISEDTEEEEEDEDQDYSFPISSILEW

[6] = molecular target: Fibroblast growth factor 2 (Homo sapiens) (UniProt P09038); test: basic fibroblast growth factor binding to printed compounds – biochemical, small-molecule microarray, 635/667 nm fluorescence, primary screen (AID 1133); conditions: FGF2, fluorescence 635/667, higher = more signal
Chain of Fibroblast growth factor 2 (Homo sapiens) (P09038 whole entry, looked up): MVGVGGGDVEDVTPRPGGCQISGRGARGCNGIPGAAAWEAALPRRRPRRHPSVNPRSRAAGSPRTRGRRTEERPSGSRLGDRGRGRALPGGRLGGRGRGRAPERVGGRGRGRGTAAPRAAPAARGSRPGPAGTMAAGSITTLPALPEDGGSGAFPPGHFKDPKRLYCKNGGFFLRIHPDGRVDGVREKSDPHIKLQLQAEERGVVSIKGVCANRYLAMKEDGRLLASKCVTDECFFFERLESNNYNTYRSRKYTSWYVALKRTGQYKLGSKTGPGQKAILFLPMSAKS

[7] = JC-1 mitochondrial potential readout, lung cancer cells – cell-based, A549, JC-1 fluorescence, basal, 24 h, 100 nL, profiling panel (AID 1138); conditions: higher = more signal;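 note: A549 lung adenocarcinoma cells under basal conditions with no added stimulus; test concentration not given here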
[8] = test system: Lefty1; test: Lefty1 protein binding to printed compounds – biochemical, small-molecule microarray, 635/667 nm fluorescence, primary screen (AID 1139); conditions: fluorescence 635/667, higher = more signal
[9] = test system: wheat germ agglutinin (Triticum aestivum), Alexa647-labelled; test: Alexa647-WGA lectin binding to printed small molecules – biochemical, small-molecule microarray, 635/667 nm fluorescence, artefact control for SMM control-protein annotation, profiling panel (AID 1140); conditions: WGA-A647 binding, 635 nm fluorescence, higher = more signal;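 note: score merges 667 nm feature emission with signal to noise over triplicate slides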
[10] = molecular target: Luciferin 4-monooxygenase (Photinus pyralis) (UniProt P08659); test: inhibition of purified Photinus pyralis luciferase – biochemical, luminescence, purified enzyme, 2006 set, primary screen (AID 1141); conditions: purified firefly luciferase, SteadyGlo luminescence, 30 min; higher = more signal, called active from +8 up or from −8 down;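 note: cell-free assay with purified firefly luciferase at 100 ng per well in PBS; test concentration not given here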
Chain of Luciferin 4-monooxygenase (Photinus pyralis) (P08659 whole entry, looked up): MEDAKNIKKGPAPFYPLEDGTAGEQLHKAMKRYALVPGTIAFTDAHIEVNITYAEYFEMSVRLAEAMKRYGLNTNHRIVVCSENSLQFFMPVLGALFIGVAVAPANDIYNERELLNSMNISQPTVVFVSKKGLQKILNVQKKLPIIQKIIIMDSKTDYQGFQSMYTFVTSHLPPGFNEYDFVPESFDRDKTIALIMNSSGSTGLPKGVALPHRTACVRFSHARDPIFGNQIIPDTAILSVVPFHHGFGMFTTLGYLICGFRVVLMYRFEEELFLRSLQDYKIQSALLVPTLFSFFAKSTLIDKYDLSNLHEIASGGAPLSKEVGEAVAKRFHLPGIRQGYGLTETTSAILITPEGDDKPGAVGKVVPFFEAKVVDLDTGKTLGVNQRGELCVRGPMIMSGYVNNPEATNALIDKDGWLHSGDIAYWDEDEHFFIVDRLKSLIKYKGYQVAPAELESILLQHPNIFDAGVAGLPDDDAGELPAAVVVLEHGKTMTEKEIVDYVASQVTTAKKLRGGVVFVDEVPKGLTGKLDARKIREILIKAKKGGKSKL

[11] = test system: Wnt5a (protein binding on small-molecule microarray); test: small molecules binding Wnt5a protein – biophysical, small-molecule microarray, 635/667 nm fluorescence, primary screen (AID 1142); conditions: 635 nm fluorescence, higher = more signal;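 note: fluorescence read at 667 nm with signal to noise per printed feature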
[12] = ATP-based viability of Huh7 replicon cells – cell-based, CellTiter-Glo luminescence, basal, 48 h, cytotoxicity control for HCV replication inhibitor project, primary screen (AID 1143); conditions: higher = more signal, called active from +8 up or from −8 down;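 note: Huh7 hepatoma cells carrying a hepatitis C replication reporter with no stimulus; test concentration not given here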
[13] = Pseudomonas biofilm growth suppression – PAO1 strain, BacTiter-Glo luminescence, LB-PBS, primary screen (AID 1144); conditions: P. aeruginosa PAO1 biofilm, 12 h, higher = more signal
[14] = basal CRE-LacZ reporter activity in PC12 – cell-based, unstimulated, primary screen (AID 1145); conditions: no forskolin, luminescence, 4.5 h, higher = more signal, called active from +8 up or from −8 down
[15] = forskolin-driven CRE-LacZ activity in PC12 – cell-based, CRE-LacZ reporter, forskolin-stimulated, primary screen (AID 1146); conditions: luminescence, 4.5 h, higher = more signal, called active from +8 up or from −8 down;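 note: PC12 cells with 6xCRE LacZ reporter stimulated by forskolin 10 µM; beta-galactosidase reporter signal reflecting CREB driven transcription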
[16] = molecular target: Streptavidin (Streptomyces avidinii) (UniProt P22629); test: compounds binding control protein streptavidin – biophysical, small-molecule microarray, 635/667 nm fluorescence, artefact control for SMM compound annotation, primary screen (AID 1147); conditions: higher = more signal;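 note: signal reflects streptavidin binding to arrayed compounds as a control protein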
Chain of Streptavidin (Streptomyces avidinii) (P22629 whole entry, looked up): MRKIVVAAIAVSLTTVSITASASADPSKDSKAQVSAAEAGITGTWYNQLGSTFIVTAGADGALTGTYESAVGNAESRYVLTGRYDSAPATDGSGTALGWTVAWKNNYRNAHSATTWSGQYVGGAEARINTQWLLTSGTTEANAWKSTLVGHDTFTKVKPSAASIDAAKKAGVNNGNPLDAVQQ

[17] = probe aInhba binding on compound microarray – biochemical, small-molecule microarray, 635/667 nm fluorescence, primary screen (AID 1148); conditions: higher = more signal;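 note: score merges 667nm spot fluorescence with signal-to-noise for antibody binding to printed compounds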
[18] = molecular target: Torsin-1A (Homo sapiens) (UniProt O14656); test: TOR1A wild-type binding on microarray – cell lysate, small-molecule microarray, lysate, 635/667 nm, primary screen (AID 1149); conditions: COS7 hTOR1A-WT lysate, 635 nm fluorescence, higher = more signal
Chain of Torsin-1A (Homo sapiens) (O14656 whole entry, looked up): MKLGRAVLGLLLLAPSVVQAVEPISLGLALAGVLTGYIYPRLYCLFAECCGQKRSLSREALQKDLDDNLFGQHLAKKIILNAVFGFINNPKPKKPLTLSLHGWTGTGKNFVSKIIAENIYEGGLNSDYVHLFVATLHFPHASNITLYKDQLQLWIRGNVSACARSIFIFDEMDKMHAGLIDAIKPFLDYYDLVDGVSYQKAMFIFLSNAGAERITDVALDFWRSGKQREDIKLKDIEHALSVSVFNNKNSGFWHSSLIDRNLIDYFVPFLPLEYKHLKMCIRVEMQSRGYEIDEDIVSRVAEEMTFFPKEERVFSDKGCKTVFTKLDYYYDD

[19] = molecular target: Torsin-1A (Homo sapiens) (UniProt O14656); test: torsin A mutant lysate binding on microarrays – cell lysate, small-molecule microarray, COS7 lysate, 635/667 nm fluorescence, primary screen (AID 1150); conditions: COS7 hTOR1A mutant lysate, 635 nm fluorescence, higher = more signal;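 note: score pools 667 nm emission and signal to noise measuring lysate protein binding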
[20] = test system: Sonic hedgehog protein (Shh); test: Sonic hedgehog microarray binding compounds – biochemical, small-molecule microarray, 635/667 nm fluorescence, primary screen (AID 1151); conditions: 635 nm fluorescence, higher = more signal;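 note: Shh protein binding to compounds spotted on small-molecule microarray slides; score combines spot fluorescence intensity with signal-to-noise across triplicate slides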

Row | Structure (SMILES) | composite z-score [1] | composite z-score [2] | composite z-score [3] | composite z-score [4] | composite z-score [5] | composite z-score [6] | z-score [7] | composite z-score [8] | composite z-score [9] | z-score [10] | composite z-score [11] | z-score [12] | z-score [13] | z-score [14] | z-score [15] | composite z-score [16] | composite z-score [17] | composite z-score [18] | composite z-score [19] | composite z-score [20]
1 | CCOC(=O)[C@H](Cc1ccccc1)NC(=O)CCC1CC(OC(=O)NCc2ccc3c(c2)OCO3)CC2(CCCC(COC(=O)NCc3cccc(C(F)(F)F)c3)O2)O1 (stereo not given in full) | 1 | 0.355 | -0.15 | -0.416 | 0.916 | 1.01 | -0.659 | 0.955 | 0.229 | 0.794 (inactive) | -0.0271 | -2.72 (inactive) | -0.518 (inactive) | -0.618 (inactive) | -0.0205 (inactive) | 0.0284 | 0.0448 | 0.0337 | 0.134 | 1.17
2 | CN1C(=O)C2C=CC(C(O)c3ccc(Br)cc3)N(N(c3ccccc3)c3ccccc3)C2C1=O (stereo not given) | 0.373 | 0.77 | 0.704 | 0.312 | 0.502 | -0.538 | 1.34 | -0.409 | 0.585 | -0.495 (inactive) | -0.0158 | -0.776 (inactive) | -1.19 (inactive) | 1 (inactive) | -0.342 (inactive) | 1.04 | -0.0375 | 0.293 | -0.135 | -0.583
3 | C=C(/C(=C/C[C@H](OC(=O)c1ccncc1)c1ccc(OCCO)cc1)c1cnc2ccccc2c1)C(C)C | 0.426 | 1.21 | 0.144 | 0.853 | 1.47 | 1.82 | 1.26 | 1.52 | 0.843 | -2.12 (inactive) | 1.32 | -2.02 (inactive) | -0.295 (inactive) | 6.42 (inactive) | -0.429 (inactive) | 1.3 | 0.0471 | 1.12 | 0.551 | 2.16
4 | CS(=O)(=O)CCOC(=O)C1=CC(CCCO)=CC(c2cccs2)N(Cc2cccc(OC(F)(F)F)c2)C=C1C(=O)OCCS(C)(=O)=O (stereo not given) | 0.97 | 1.03 | 0.905 | 0.579 | 0.243 | 0.202 | 1.64 | 0.578 | 1.02 | -2.01 (inactive) | 0.141 | -3.11 (inactive) | 0.957 (inactive) | 4.08 (inactive) | 0.706 (inactive) | 1.25 | 0.245 | 0.972 | 0.88 | 0.37
5 | NC(=O)NCC#Cc1ccc2c(c1)[C@]1(C(=O)N2)[C@H](c2ccc(O)cc2)N2[C@H](c3ccccc3)[C@H](c3ccccc3)OC(=O)[C@H]2[C@@H]1C(=O)N1CCCCCCC1 | 0.687 | 0.564 | -0.222 | 0.161 | 1.34 | 0.25 | 0.296 | 1.02 | 0.604 | 0.363 (inactive) | 0.2 | -0.502 (inactive) | -0.75 (inactive) | -0.231 (inactive) | -0.674 (inactive) | 0.393 | 1.23 | -0.067 | 0.609 | 1.06
6 | O=C1C[C@@H](O)[C@@H](O)[C@@H]2[C@@H]3C(=O)N(Cc4ccc5c(c4)OCO5)C(=O)[C@@H]3CC[C@@H]12 | -0.0619 | 0.459 | 0.0309 | 0.197 | 0.499 | 0.507 | 0.481 | 0.549 | -0.107 | -0.786 (inactive) | 0.0765 | 0.136 (inactive) | 0.00816 (inactive) | -0.116 (inactive) | 0.0785 (inactive) | -0.282 | -0.149 | 0.622 | 0.407 | 0.698
7 | CC(C)(C)OC(=O)CC[C@]1(C(=O)NCc2ccccc2)N=C(c2ccc(OCCCO)cc2)O[C@H]1c1ccccc1 | 1.99 | 1.26 | 1.36 | 0.983 | 0.362 | 0.487 | 0.949 | -0.326 | 0.732 | 0.172 (inactive) | 1.01 | -3.16 (inactive) | -1.77 (inactive) | 0.699 (inactive) | -1.23 (inactive) | 1.58 | 0.347 | 0.712 | 1.11 | -0.349
8 | Cc1cc2c(c(=O)o1)[C@H](O)[C@H]1O[C@H]1C2=O | -0.633 | -1.07 | -0.21 | -0.236 | 0.429 | 0.126 | -1.23 | -0.32 | -0.137 | -0.0074 (inactive) | -0.218 | -2.97 (inactive) | 1.6 (inactive) | -1.06 (inactive) | 2.18 (inactive) | 0.0061 | -0.209 | 0.284 | 0.46 | 1.5
9 | COC(=O)[C@@H]1CC[C@H](C)[C@@H](c2ccc(C)cc2)N1C(=O)c1ccc(C=NOC(C)CN2CCCCc3nc(C)c(C)cc32)cc1 (stereo not given in full) | 0.444 | -0.732 | 0.0369 | 0.469 | 0.114 | 0.222 | 2.32 | 0.847 | 0.0329 | 0.662 (inactive) | 0.595 | -3.62 (inactive) | -0.356 (inactive) | 1.81 (inactive) | 1 (inactive) | 0.48 | -0.0791 | -0.269 | -0.332 | 0.328
10 | C#CCCCON=C1C[C@@H](O)[C@@H](O)[C@@H]2[C@@H]3C(=O)N(c4cccc(Oc5ccccc5)c4)C(=O)[C@@H]3CC[C@@H]12 | -0.0428 | 1 | 0.181 | 0.945 | 0.304 | 0.224 | -0.786 | 0.481 | 0.632 | 1.02 (inactive) | 0.0741 | 0.317 (inactive) | 0.000705 (inactive) | 2.16 (inactive) | 0.427 (inactive) | 0.766 | -0.128 | -0.0313 | 0.112 | 0.277
